From PubChem BioAssay AID1645855 (Buhrlage Lab, Dana-Farber Cancer Institute and Novartis …, 2021)
About 3,100 (6.6%) of roughly 47,000 compounds were called active. The sample holds actives, similar compounds and a random draw of the others, so the mix is not that of the screen. Values without a mark were called inactive. Cut-off read from the data, not from the text of the source: active = inhibition above about 30%; inactive = the rest.

target: Ubiquitin carboxyl-terminal hydrolase 17-like protein 5 (Homo sapiens) (UniProt A8MUK1); experiment: inhibitors of human USP17 deubiquitinase (AID 1645855); details: purified USP17, Ub-rhodamine cleavage fluorescence, 3 h; at 50 µM; hits give high values
Sequence (A8MUK1 whole entry, looked up): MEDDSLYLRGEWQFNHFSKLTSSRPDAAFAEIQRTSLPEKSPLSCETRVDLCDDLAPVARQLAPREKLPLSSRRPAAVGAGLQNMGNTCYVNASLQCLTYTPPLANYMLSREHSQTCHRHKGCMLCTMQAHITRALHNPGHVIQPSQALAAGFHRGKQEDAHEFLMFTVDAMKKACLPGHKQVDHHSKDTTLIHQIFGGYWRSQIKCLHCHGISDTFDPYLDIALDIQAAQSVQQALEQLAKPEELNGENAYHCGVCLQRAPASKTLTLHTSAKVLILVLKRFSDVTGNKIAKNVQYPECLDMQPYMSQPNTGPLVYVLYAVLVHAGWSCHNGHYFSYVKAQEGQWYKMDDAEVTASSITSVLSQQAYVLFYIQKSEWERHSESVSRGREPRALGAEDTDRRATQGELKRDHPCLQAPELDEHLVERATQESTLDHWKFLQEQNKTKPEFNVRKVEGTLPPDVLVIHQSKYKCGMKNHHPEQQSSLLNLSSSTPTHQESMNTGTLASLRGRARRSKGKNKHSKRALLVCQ

| SMILES | inhibition |
| --- | --- |
| Cc1c(Cl)cccc1NC(=O)C(=O)c1cn(CC(=O)N2CCOCC2)c2ccccc12 | -0.359% |
| CC(NC(=O)c1csc(C(=O)NC2CC2)n1)c1ccc(F)cc1 (centres undefined) | 7.32% |
| CSc1ncnc2c1sc1nc(-c3ccccc3)c3c(c12)CC(C)(C)OC3 | 3.2% |
| COc1cc(C)c(CN2CCc3c(nc4cc(-c5cc(C)on5)[nH]n4c3=O)C2)cc1OC | 4.84% |
| CN(CCc1ccccn1)C(=O)c1cc2c(=O)oc3ccccc3c2s1 | 14.5% |
| CC(=O)O[C@H]1CC[C@]2(C)[C@H]3Cc4c(cc(-c5cccnc5)oc4=O)O[C@]3(C)CC[C@H]2C1(C)C | 1.11% |
| O=C(NC1CC1)c1nc(-c2ccc(-n3cccc3)cc2)no1 | 43.1% (active) |
| CNS(=O)(=O)c1ccc(CNC(=O)c2cc(-c3ccc(C)cc3)no2)cc1 | 65% (active) |
| COc1ccc(C(=O)Nc2cc(=O)[nH]c3nc(Cc4ccccc4)nn23)cc1 | -0.0855% |
| COc1ccc(C(=O)NCC(=O)Nc2nc3ccccc3[nH]2)c(C)c1 | 46.9% (active) |
| N#Cc1ccccc1Cn1c(=O)n(CCCC(=O)NCc2ccc(F)cc2)c(=O)c2ccccc21 | 30.8% (active) |
| COc1ccccc1CNC(=O)c1ccc(-n2nc(C)c3c2CCCC3=O)cc1 | -3.98% |
| Cc1noc(C)c1COc1cccc(C(=O)NC(C)c2cc3ccccc3o2)c1 (centres undefined) | 1.56% |
| CCOC(=O)C1(Cc2cc(-c3ccccc3F)no2)CCN(CC)CC1 | -12.6% |
| CN1[C@@H](CCC(=O)N2CCN(c3ccccc3)CC2)CNC(=O)[C@H]2NCC[C@H]21 | 7.19% |
| O=C(NCCc1ccccc1)N1CC[C@@H]2CN(Cc3cccnc3)S(=O)(=O)[C@@H]2CC1 | -8.52% |
| CC(C)(C)C(=O)Cn1c(=O)n(Cc2ccco2)c(=O)c2ccccc21 | -6.03% |
| O=C(CN1CC(=O)c2ccccc2S1(=O)=O)Nc1ccccc1 | -5.61% |
| CCN1CCN(c2nc3c(c(=O)[nH]c(=O)n3C)n2CC(O)c2ccccc2)CC1 (centres undefined) | -4.6% |
| CCc1ccc(NC(=O)Cn2cnc(S(=O)(=O)N3CCOCC3)c2)cc1 | 24.3% |

| SMILES | inhibition |
| --- | --- |
| COc1ccc(N2CCN(Cc3cc(=O)oc4cc(O)ccc34)CC2)cc1 | 4.8% |
| COc1ccc(-c2cc(=O)oc3c(C)c(OCc4ccccc4F)ccc23)cc1 | 49.1% (active) |
| O=C(NCCc1ccccc1)c1cc2c(s1)CS(=O)(=O)C2 | 6.74% |
| CC(CCc1ccccc1)NC(=O)c1cc2cc(Oc3ccccc3)ccc2[nH]1 (centres undefined) | 32.3% (active) |
| COc1cc(C2CC(=O)c3cnc(N4CCc5ccccc5C4)nc3C2)cc(OC)c1OC (centres undefined) | 7.46% |
| COc1ccccc1C(=O)Nc1cccc(Oc2ccccc2)c1 | 12.6% |
| O=C(N[C@@H](C(=O)O)c1ccccc1)[C@@H](Cc1ccccc1)n1c(=O)[nH]c2ccccc2c1=O | 9.14% |
| CCc1nc(SCC(=O)Nc2cccc3ccccc23)c2oc3ccccc3c2n1 | 30.1% (active) |
| COc1ccc(-c2noc(CN(C3CCCCC3)S(=O)(=O)c3ccc(OC)cc3)n2)cc1 | 4.09% |
| CC(=O)Nc1ccc(S(=O)(=O)NCc2ccc(C(=O)NCc3ccc(C)cc3)cc2)cc1 | 52.9% (active) |
| Cc1cc(C)n(-c2ccc(C(=O)Nc3ccccc3C(C)C)nn2)n1 | 29.7% |
| CCC(C(=O)Nc1ccc(-c2cn3cccnc3n2)cc1)c1ccccc1 (centres undefined) | 45.8% (active) |
| Cc1ccnc(Nc2nc(-c3ccccc3)c3cc(Cl)ccc3n2)n1 | 91.1% (active) |
| Cc1ccc(CS(=O)(=O)c2cn(CC(=O)N3CCCCC3)c3ccccc23)cc1 | -20.5% |
| O=C(Nc1ccc(F)cc1)C1CCCN(C(=O)c2cc(-c3ccccn3)n[nH]2)C1 (centres undefined) | -40% |
| COc1ccc(CN=C2NS(=O)(=O)C(c3ccc(F)cc3)=C2C)cc1OC | 66.4% (active) |
| COc1cc(CNc2nn[nH]n2)ccc1OCc1ccc(C)cc1 | 5.1% |
| COc1ccc(CNC(=O)CCc2c(C)nn(-c3cc(N(C)C)ncn3)c2C)cc1 | -0.38% |
| COc1ccc(NC(=O)Cc2noc(-c3cccc(OC)c3)n2)cc1 | 35.7% (active) |
| CC(NC(=O)c1ccc2ncnc(N3CCOCC3)c2c1)c1ccccc1 (centres undefined) | 9.89% |

| SMILES | inhibition |
| --- | --- |
| CC(=O)CCCSc1ncnc2c1sc1nc(N3CCOCC3)c3c(c12)CC(C)(C)OC3 | 16.1% |
| O=C(NCc1ccc2c(c1)OCO2)C1=CCN(Cc2ccccc2)CC1 | -28.1% |
| CC1CCc2c(cnc3c(C(=O)NCCc4ccccc4)cnn23)C1 (centres undefined) | -1.68% |
| COC(=O)c1cc2c(ccn2C)n1CC(=O)N1CCN(Cc2ccc3c(c2)OCO3)CC1 | -63.5% |
| COc1ccc(CCNC(=O)c2ccc3ccccc3c2)cc1OC | -2.29% |
| COc1ccc(CN2CCN(C(=O)c3ccc4c(c3)OCO4)CC2)cn1 | -5.73% |
| O=C(COC(=O)CCc1nc2ccccc2c(=O)[nH]1)Nc1ccc(N2CCOCC2)cc1 | -1.46% |
| O=C(Nc1ccc(-c2nc3cnccc3o2)c(O)c1)c1ccc(-c2ccccc2)cc1 | 2.32% |
| Cc1ccccc1Nc1nc(N)nc(CN2CCCC2c2cccn2C)n1 (centres undefined) | -130% |
| O=C(O)c1ccc(-n2cc(-c3cnccn3)cn2)cc1 | 1.05% |
| Cc1noc(C2(NC(=O)Cc3ccccc3C)CCCCC2)n1 | -5.54% |
| C\C=C(/C=C(C)/C=C(C)/C=C/C=C(\C)C(=O)[C@]12O[C@H]1[C@@](O)(CCO)NC2=O)C(=O)OC | -48.6% |
| CSc1cccc(NC(=O)CCc2ccc3nc[nH]c3c2)c1 | -17.1% |
| CC(C)c1nnc(NC(=O)C2CC(=O)N(CCc3ccc(F)cc3)C2)s1 (centres undefined) | 5.74% |
| O=C(NCc1ccccc1)c1nc[nH]c1C(=O)NCc1cccc(C(F)(F)F)c1 | -0.00262% |
| O=C(Cc1cccc(C(F)(F)F)c1)Nc1cccn2ncnc12 | -3.85% |
| Cc1nc(SCC(=O)Nc2cc(Cl)cc(Cl)c2)c2oc3ccccc3c2n1 | -0.843% |
| CC(=O)N1CCCCCC1C1CCN(c2ncccc2C#N)CC1 (centres undefined) | -19% |
| Cc1ccc(NCc2cc3c(C)nn(-c4ccccc4)c3[nH]c2=O)cc1C | -32.1% |
